Screening results: PubChem BioAssay, several laboratories
Hits are enriched below; roughly 3.5% of the tested compounds scored in any of these assays.
CHRM1 antagonist = blocks human M1 muscarinic receptor; inhibition, % at 3 µM; P11229; 1.3% of 360,000 active; CHO-K1 hM1, Fluo-8 calcium fluorescence, ACh EC80 antagonist;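 active = percent inhibition above its own plate's cutoff, namely the mean of that plate's compound wells plus 3 SD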;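 note: peak over basal fluorescence ratio during 140 s after agonist addition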
Target sequence (P11229 whole entry, looked up): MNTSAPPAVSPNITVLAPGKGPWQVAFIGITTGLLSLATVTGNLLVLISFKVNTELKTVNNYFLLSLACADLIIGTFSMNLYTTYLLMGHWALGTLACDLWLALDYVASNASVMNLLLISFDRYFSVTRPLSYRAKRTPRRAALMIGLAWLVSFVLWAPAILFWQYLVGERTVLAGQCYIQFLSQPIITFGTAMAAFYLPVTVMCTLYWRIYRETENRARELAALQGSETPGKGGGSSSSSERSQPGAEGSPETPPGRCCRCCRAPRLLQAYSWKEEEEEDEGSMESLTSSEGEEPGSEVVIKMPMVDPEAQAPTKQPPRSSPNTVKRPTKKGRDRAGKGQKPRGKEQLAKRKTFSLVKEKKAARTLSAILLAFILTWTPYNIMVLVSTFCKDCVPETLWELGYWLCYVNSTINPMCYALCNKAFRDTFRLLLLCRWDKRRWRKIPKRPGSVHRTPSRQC
Myeloid diff MLP = promotes myeloid progenitor differentiation; ER-HoxA9 myeloid progenitors, lysozyme-GFP differentiation, flow cytometry; calls only at 10 µM; 1% of 360,000 active; AID 624256;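 active = normalized GFP-positive differentiation at or above the plate's own cutoff, the solvent-only control mean plus 3 SD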;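 note: cells exposed to compound for four days before flow analysis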
CHRM1 PAM = positive allosteric modulators of human M1 muscarinic receptor; P11229; CHO-K1 hM1, Fluo-8 calcium fluorescence, ACh EC20; 0% = ACh EC20, 100% = maximal ACh; activation, % at 3 µM; 0.088% of 360,000 active; AID 588819; in the data active = activation above about 19%, passing the limit was not always enough
M1 ag = agonists of human M1 muscarinic receptor; activation, % at 3 µM; CHO-K1 hM1, Fluo-8 calcium fluorescence, agonist mode; 0% DMSO, 100% acetylcholine EC100; AID 588814; 0.33% of 360,000 active; P11229;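 active = activation above the run's mean compound activation plus 3 SD, cut at about 16% in these data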;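 note: peak over basal fluorescence ratio within a 140 s kinetic read after compound addition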
ATG4B inhibitor = ATG4B (human) cysteine protease inhibition; ATG4B cleavage of LC3-PLA2, NBD-HPC fluorescence, 1 h; Q9Y4P1; inhibition, % at 8.33 µM; 0.51% of 340,000 active; in the data active = inhibition above about 40%
SKN-1 block = blocks SKN-1 activity in C. elegans; C. elegans VP596 Pgst-4::GFP/RFP ratio, acrylamide-induced, 24 h; inhibition, % at 21.8 µM; 0.49% of 360,000 active; AID 624304;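 active = interference check ratio from 0.5 to 1.5 plus GFP to RFP signal ratio inhibition reaching or exceeding a fixed threshold, cut at about 30% in these data, passing the limit was not always enough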
ATG4B confirm = ATG4B (human) inhibition, single-dose confirmed; shares compounds with ATG4B inhibitor; ATG4B protease fluorescent substrate cleavage assay; inhibition, % at 8.33 µM; 92% of 320 active; AID 504757; in the data active = inhibition above about 39%
PLA2 counter = counter-screen for ATG4B inhibitors: human phospholipase A2. purified PLA2, NBD-C6-HPC fluorescence, 45 min. inhibition, % at 8.33 µM. AID 588402. 66% of 1,600 active. shares compounds with ATG4B inhibitor; in the data active = inhibition above about 50%
Target sequence (P04054 whole entry, looked up): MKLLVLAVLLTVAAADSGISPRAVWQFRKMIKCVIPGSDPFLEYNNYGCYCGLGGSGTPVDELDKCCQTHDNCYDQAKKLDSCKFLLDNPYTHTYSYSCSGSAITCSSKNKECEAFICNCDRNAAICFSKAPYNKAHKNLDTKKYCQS
Hits are given with their value; – = inactive; · = no result shown; + = active, no number.

SMILES	CHRM1 antagonist	Myeloid diff MLP	CHRM1 PAM	M1 ag	ATG4B inhibitor	SKN-1 block	PLA2 counter	others
COc1ccc(NC(=O)NC[C@@H]2CC[C@@H](Cc3ccc(-c4ccccc4)cc3)O2)cc1	–	–	–	–	40	–	74
Cc1ccc(S(=O)(=O)Cc2ccc(C(=O)N3CCCCCC3)o2)cc1	–	–	–	–	–	–	·
CCOC(=O)C(C#N)C(=N)C1C(=O)OC2CCCCC21 (centres undefined)	–	–	–	–	·	–	·
Cc1ccc(C(=O)Nn2cnnc2)cc1	–	–	–	–	–	–	·
COc1ccc([C@H]2CC(=O)C=C(c3ccccc3-c3ccccc3)C2)cc1	–	–	–	–	41.8	–	57.7
Cc1nn(-c2ccccc2)c(N)c1N=Nc1ccc(Cl)cc1	–	–	–	–	81	–	89
O=C(CSc1n[nH]c(=O)n1-c1cccnc1)N1CCOCC1	–	–	–	–	–	–	·
COc1ccc(NS(=O)(=O)c2cccc(NC(=O)NC3CCCCC3)c2)cc1	–	–	–	–	54	–	65
CCOC(=O)c1c(C)nc2c(c1-c1cc(OC)ccc1OC)C(=O)c1ccccc1-2	–	–	–	–	–	–	·
Cc1cc2c(cc1C)-n1nnnc1C(N(C)Cc1ccccc1)C(=O)N2 (centres undefined)	·	–	·	·	·	–	·
CN(Cc1ccc(F)cc1)C(=O)COc1ccccc1-c1ccccc1	–	–	–	–	48	–	–
Cc1nn(Cc2c(Cl)cccc2Cl)c(C)c1NC(=O)CCCn1nc([N+](=O)[O-])c(Cl)c1C	–	–	–	–	45.6	–	–	ATG4B confirm=70.0
O=C(O)c1cc(Cl)c(Cl)cc1C(=O)N(Cc1ccccc1)Cc1ccccc1	–	–	–	–	43	–	52
Cc1nc(NC(=O)c2ccccc2)sc1C1(C)CC(c2ccccc2F)=NO1 (centres undefined)	–	–	–	–	45	–	64
O=C(O)c1ccc(NC2=C/C(=N/S(=O)(=O)c3ccccc3)c3ccccc3C2=O)cc1	–	–	–	–	43	–	–	ATG4B confirm=61
FC(F)(F)c1ccccc1NC(=S)NN=C1CCCCCC1	·	·	·	·	–	·	·
CCOC(=O)CC(=O)COc1nc2cc3c(nc2o1)CCCC3	–	·	–	–	–	–	·
CCOC(=O)c1c(C)oc2c1c(C=NC1CCS(=O)(=O)C1)c(O)c1ccccc12 (centres undefined)	–	–	–	–	–	–	·
CC1CCN(CCCCOc2ccc([N+](=O)[O-])cc2)CC1	–	–	–	–	–	–	·
O=C(CO/N=C/c1ccc(OC(F)F)cc1)NCc1ccco1	–	–	–	–	–	–	·
Cc1ccc2[nH]c(=O)c(CN(Cc3cccs3)Cc3nnnn3Cc3ccccc3)cc2c1	–	–	–	–	51.5	–	65.5
CC(=O)NC(CC(=O)OCC(=O)c1cc(C)ccc1C)c1ccccc1 (centres undefined)	–	–	–	–	–	–	·
CCCn1c(=S)[nH]c2cc(C(=O)N3CCc4ccccc43)ccc2c1=O	–	–	–	–	65	–	–
CC(NC(=O)COC(=O)CCC(=O)c1ccc(F)cc1)c1ccccc1 (centres undefined)	–	–	–	–	–	–	·
COc1ccc(C=NNc2ccc(S(=O)(=O)Nc3ccccc3C(=O)O)cc2[N+](=O)[O-])c(OC)c1	–	–	–	–	48	–	–
SMILES	CHRM1 antagonist	Myeloid diff MLP	CHRM1 PAM	M1 ag	ATG4B inhibitor	SKN-1 block	PLA2 counter	others
CCc1nc2ccc(C(=O)N(C)Cc3ccccc3)cn2c1N(C)CCCc1ccccc1	–	–	–	–	·	–	·
CC(C)c1ccccc1OCC(=O)NC1CCCc2ccccc21 (centres undefined)	–	–	–	–	47.8	–	–	ATG4B confirm=65.2
O=C(NC(=S)Nc1sc2c(c1C(=O)O)CCCC2)c1ccccc1	–	–	–	–	52	–	62
CC(=O)NCCNc1nc2cc(-c3cc(F)ccc3C)sc2c(=O)n1C	–	–	–	–	·	–	·
Cc1cccc(-n2cnc3cc(C(=O)N4CCc5ccccc54)ccc32)c1	–	–	–	–	62	–	64
Cc1nnc(NC(=O)CSc2ncnc3c2cnn3-c2ccccc2C)s1	–	–	–	–	–	–	·
O=C(/C=C/N1CCOCC1)c1cc2ccccc2o1	–	–	–	–	65	–	–
O=C(CSc1nnc(CNC(=O)c2cccc(C(F)(F)F)c2)o1)NC1CCCC1	–	–	–	–	–	–	·
Cc1cccc(C(=O)O/N=C2\CCCc3ccccc32)c1	–	–	–	–	45	–	–
Cc1nn(Cc2c(F)c(F)c(F)c(F)c2F)c(C)c1NC(=O)c1ccc(COc2ccc(F)cc2)o1	–	–	–	–	66.8	–	67.9
Cc1ccc(-n2nnnc2SCC(=O)N2CCc3ccccc3C2)c(C)c1	–	–	–	–	44	–	–
Cc1cccc(C)c1OCc1cc(C(=O)N2CCCCCCC2)no1	–	–	–	–	40	–	50
C[C@@H]1CC[C@]2(C(=O)O[C@@H]3O[C@H](CO)[C@@H](O)[C@H](O)[C@H]3O)CC[C@]3(C)C(=CCC4[C@@]5(C)CC[C@H](O[C@@H]6OC[C@H](O)[C@H](O[C@@H]7O[C@H](CO)[C@@H](O)[C@H](O)[C@H]7O)[C@H]6O)C(C)(C)C5CC[C@]43C)C2[C@]1(C)O (some centres undefined)	–	–	–	–	–	–	·
CC(=O)c1ccc(NC(=S)N2c3ccccc3CC2C)cc1 (centres undefined)	–	–	–	–	–	–	·
Cc1cccc(C)c1NC(=O)CN1C(=O)S/C(=C\c2cccn2-c2cccc(C(=O)O)c2)C1=O	–	–	–	–	47	–	–
Cc1cccc(-n2c(SCc3ccc(C#N)cc3)nnc2-c2c[nH]c3ccccc23)c1	–	–	–	–	51	–	59
COc1ccc(Cl)cc1-n1c(=S)sc2c(=O)[nH]c(SCC(=O)NCCC(C)C)nc21	–	–	–	–	41.5	–	–	ATG4B confirm=73.4
Cc1cc(Cl)ccc1Oc1ccc(C(N)=O)cc1[N+](=O)[O-]	–	–	–	–	53	–	–
Cc1ccccc1C(=O)Nc1sc2c(c1C(=O)O)CCC2	–	–	–	–	52	–	–
CCN1C[C@@H]2[C@@H]3C(=O)N(C)C(=O)[C@@H]3[C@](Cc3ccccc3)(C1=O)N2C(=O)c1ccc(F)cc1	–	–	–	–	–	–	·
COc1ccc(Cl)cc1NC(=O)CNc1ccccc1CN(C)C1CCCCC1	–	–	–	–	–	–	·
